Compounds with a hit are over-represented: about 13% of the library has one in this group of screens.
Lassa entry inh: blocks Lassa virus binding to or entry into cells; Lassa virus pseudotype entry inhibition, cell reporter; Potency, µM (highest dose often 37.9 µM), for inactives: top-dose activity change, negative = inhibition, actives largely listed as inhibitors; 300,000 compounds, 1.2% hits; calls by dose curve; tested in HEK293 cells; also: potency is read from the fitted curve at half-maximal effect; % is scaled to controls: 0 for no effect and ±100 for the full control effect; nearly all actives have a fitted effect of over 50% in size
FMDV antiviral: antivirals against foot and mouth disease virus; 410,000 compounds, 1.2% hits; Potency, µM (top dose mostly 57.9 µM), for inactives: at the highest dose activity change, negative = inhibition, actives largely listed as inhibitors; AID 1159524; FMDV antiviral cell-based qHTS; calls by dose curve; tested in HEK293T cells; also: read-out not given here; potency is read from the fitted curve at half-maximal effect; % is scaled to controls: 0 for no effect and ±100 for the full control effect; nearly all actives have a fitted effect of over 45% in size
MARV entry inh: Marburg virus entry inhibition; Potency, µM (series often up to 37.8 µM), without a hit: at the top dose activity change, negative = inhibition, most hits filed as inhibitors; Marburg virus pseudotyped entry inhibition, cell reporter; 300,000 compounds, 1.8% hits; AID 540276; calls by dose curve; tested in HEK293 cells; also: potency is read from the fitted curve at half-maximal effect; % is scaled to controls: 0 for no effect and ±100 for the full control effect
HCV inh: blocks hepatitis C virus. Huh7.5.1 HCVcc-Cre infection, luciferase reporter, 44 h. 340,000 compounds, 3.4% hits. Potency, µM (titrated, usually from 41.8 µM), for inactives: at the highest dose activity change, negative = inhibition, most hits filed as inhibitors; active = well fitted inhibition curve with a large enough effect; inconclusive = small, poorly fitted or top-dose-only effect, or another doubt; inactive = no such curve, though single readings can be large or run the other way; also: potency is read from the fitted curve at half-maximal effect; % is scaled to controls: 0 for no effect and ±100 for the full control effect
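Whole-lifecycle infectious HCVcc-Cre system; cells 1,000/well, compound then virus (~0.5 moi) added 4 h after plating, 44 h culture. Luciferase read 15 sec following 15 min substrate incubation, room temp.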
Shiga inhibitor: inhibitors of Shiga toxin in Vero cells; Vero cells, Shiga toxin protein synthesis inhibition reporter; inhibition, % at 38.7 µM; 290,000 compounds, 9.2% hits; in the data active = inhibition mostly above about 28%, no sharp cut-off; inactive = mostly below about 43%; also: 0% is about no effect
CHX counter: counter-screen for Shiga toxin inhibitors: cycloheximide protein synthesis inhibition; cell reporter, cycloheximide protein synthesis inhibition counterscreen; 300,000 compounds, 12% hits; AID 2314; max response, %; in the data active = max response mostly above about 13%, no sharp cut-off; inactive = mostly below about 14%; also: read at 38.3 µM for the half of the compounds with a filed dose; 0% is about no effect
Starred values were filed as active, the others as inactive; ? = inconclusive; . = not tested or not shown; + = active, no number; ! = not confirmed by another sample; [ ] = another dose, or the depositor's remark.

SMILES	Lassa entry inh	FMDV antiviral	MARV entry inh	HCV inh	Shiga inhibitor	CHX counter
CCC(C)NC(=O)c1ccccc1NC(=O)C1COc2ccccc2O1 (stereo unspecified)	.	?	.	22.4µM*	-2.7	0.6
COCc1c(C(=O)N2CCC(N(C)C)C2)cnn1-c1ncc2c(n1)-c1ccccc1CCC2 (stereo unspecified)	.	-8.7%	.	.	.	.
Cc1ccc(C(=O)N/N=C2\CC3CC=CC23)c(C)c1 (stereo unspecified)	17.4%	28.5%	18.9%	5.5%	132.7*	62.6*
CC(C)(C)NC(=O)c1cc(-c2ccccc2)n[nH]1	-7.0%	8.3%	4.7%	9.6%	11.0	3.7
CCCCCC1C(=O)O[C@H](C)[C@@H](NC(=O)c2cccc(NC=O)c2O)C(=O)OC(C)C1OC(=O)CC(C)C (stereo partly specified)	.	39.8µM*	.	.	.	.
COc1ccc(C(=O)Nc2ccc3nc(N4CCOCC4)sc3c2)cc1OC	.	-9.4%	.	?	.	.
CSc1nnc(CCNC(=O)OC(C)(C)C)o1	.	6.7%	.	-2.2%	54.1*	13.0
COc1cccc(N2CC(C(=O)NNC(=O)c3ccc(Cl)cc3)CC2=O)c1 (stereo unspecified)	1.0%	0.0%	1.2%	22.3%	-6.3	-3.6
CCc1ccc(NC(=O)CSc2nc3ccccc3nc2N2CCCCC2)cc1	.	20.0%	.	-7.4%	14.5	22.0*
N#C/C(C(=O)N1CCCCC1)=C1/N=C(NC(=O)c2ccc(F)cc2)c2ccccc21	?	3.7%	-1.4%[46.1 µM]	10.5%	-1.5	1.0
Cc1cccc(NC(=O)c2cccc(S(=O)(=O)Nc3ccccc3C(=O)O)c2)c1	-1.5%[46.1 µM]	20.3%	11.3%[46.1 µM]	2.5%	.	6.4
CC(=O)c1cccc(OCC(=O)NC2CCCCCC2)c1	7.8%	0.0%	?	10.8%	.	.
Cc1cccc(N(CC(O)CON=C2c3ccccc3-c3ccccc32)S(C)(=O)=O)c1 (stereo unspecified)	-4.3%	.	23.1µM*	?	-15.9	1.2
CCC(CC)C(=O)NCc1ccc(Cl)cc1	-4.6%[46.1 µM]	-11.4%	-6.5%[46.1 µM]	1.0%	9.9	-6.4
CSc1nnc(CCCCCNC(=O)OC(C)(C)C)o1	?	-0.8%	-9.3%	19.3%	16.3	8.3
Cc1c(NS(=O)(=O)c2cc(C(=O)OCC(=O)c3ccccc3F)ccc2Cl)c(=O)n(-c2ccccc2)n1C	.	25.4%	.	.	.	.
CC(C)(C)Cc1nnc(NC(=O)CSc2ccccc2)s1	.	37.5%	.	6.4%	14.1	12.5*
CC(C)Cc1nnc(NC(=O)c2ccc(S(=O)(=O)N3CCCC3)cc2)s1	17.5%	-12.2%	25.5%[46.1 µM]	13.0%	.	.
Clc1ccc(OCc2nnc(SCc3nnc(-c4ccccc4)o3)o2)c(Cl)c1	?	21.7%	-30.4%	-27.7%	56.0*	39.2*
COc1cc(C=NNc2ncnc3c2cnn3-c2ccccc2)ccc1O	15.8µM*	.	.	.	.	.
CCOC(=O)CSC1=NC(=O)/C(=C\c2ccc(Cl)cc2)S1	-11.5%	17.8µM*	1.4%	?	104.2*	33.8*
CCCCCNC(=O)C(CCc1ccccc1)n1c(=O)c(-c2ccccc2)nc2ccccc21 (stereo unspecified)	.	-15.9%	.	.	.	.
O=C(Cn1cc(C(=O)COc2ccccc2)c2ccccc21)NCc1ccco1	16.3%	2.3%	2.2%	?	51.9*	25.5*
CCOc1ccccc1C(=O)Nc1cc(C(=O)NCCc2ccccc2)ccc1Cl	-16.2%	.	4.6%	2.51µM*	7.3	6.8
Cc1cc(C)nc(N2CCC(C(=O)NC3CC3)CC2)n1	-3.0%[46.1 µM]	-2.9%	1.2%[46.1 µM]	-2.1%	-3.5	-1.2
SMILES	Lassa entry inh	FMDV antiviral	MARV entry inh	HCV inh	Shiga inhibitor	CHX counter
CCCc1ccc2oc(C(=O)N(C)Cc3cnccn3)c(C)c2c1	.	38.1%	.	10.2%	-19.2	-4.8
COc1ccc(-n2nc(C(=O)NCC(=O)Nc3cc(Cl)c(OC)cc3OC)c3ccccc3c2=O)cc1	-1.7%	-10.7%	?	31.6µM*	-9.7	-5.0
O=C(/C=C/c1ccccc1)NC1CCSC1=O (stereo unspecified)	21.7%	36.7%	-19.2%	1.6%	70.0*	38.5*
O=C1C(=Cc2cccc(Cl)c2)Cc2ccccc21	.	41.9%	.	.	.	.
Nn1c(CSc2nc3ccccc3o2)nnc1CSc1nc2ccccc2o1	?	-8.9%	6.7%	?	-10.2	-3.2
CC1CCCC(C)N1/N=C/c1ccc(Cl)cc1 (stereo unspecified)	10.5%	12.3%	-1.5%	11.2µM*	2.9	-2.2
CN(C)S(=O)(=O)c1cccc(NC(=O)c2cccc(S(=O)(=O)N3CCc4ccccc43)c2)c1	.	?	.	11.2µM*	.	.
CC(=O)Nc1ccn(-c2ccccc2)n1	9.2%	53.5%	?	-4.6%	51.9*	31.2*
COc1ccc(NC(=O)c2cccc(N3C(=O)C4C5C=CC(C5)C4C3=O)c2)c(OC)c1 (stereo unspecified)	.	-6.0%	.	-14.2%	16.9	9.3
CCN(C(=O)COC(=O)/C=C/c1cnc2ccccc2n1)C1CCS(=O)(=O)C1 (stereo unspecified)	?	-12.0%	?	-1.5%	-1.5	10.2
CCN(C(=O)/C=C/c1ccccc1)C1CCCCC1	-9.4%	30.8%	17.8%	-9.9%	35.8	6.9*
CCC1=C(OC(=O)N(CC)CC)N2C(=O)OC(=NCCc3c[nH]c4ccccc34)[C@]2(Cc2ccccc2)[C@H]2C1=CC[C@H]1C(=O)N(CC)C(=O)[C@H]12	.	-10.4%	.	?	2.7	-1.7
O=C(NC(=S)Nc1ccc(Br)cn1)c1cccnc1	-1.7%[46.1 µM]	48.4%	4.7%[46.1 µM]	17.9%	30.0	28.1*
Cc1cccc(C(=O)NCC2CCN(C(=O)c3cccc(C)c3)CC2)c1	-0.3%	-11.7%	1.6%	0.2%	6.1	8.3
COc1cc2c(cc1OC)C(c1cc(OC)c(OC)c(OC)c1)C1(O)C(=O)OCC1(O)C2 (stereo unspecified)	2.4%[46.1 µM]	6.5%	13.4%[46.1 µM]	2.3%	.	.
CCCCNC(=S)N/N=C/c1ccccc1F	-8.5%	9.8%	?	?	19.3	15.9*
O=C1NN(c2ccccc2)C(=O)/C1=C\c1ccccc1	16.9%[46.1 µM]	-14.4%	?	18.3%	-1.5	0.9
COc1ccc(OC)c(NC(=O)c2cc(-c3cc(C)c(C)cc3O)n[nH]2)c1	?	17.9%	-6.5%	-11.2%	26.3	10.6
CCCCOc1ccc(C2=NNC(=O)CC2)cc1	3.9%	36.5%	-5.4%	23.0%	40.3*	14.8
Nc1c(C(=O)O)cnc2c(-c3ccc(Cl)cc3)cnn12	?	16.7%	?	-7.2%	91.3	26.9*
Cc1ccc(NC(=S)NC(=O)c2sc3ccccc3c2Cl)c(C(=O)O)c1	.	.	.	.	33.2	9.7
CCCCNC(=O)c1cc(-c2ccc(F)cc2)on1	?	71.3%	?	-4.9%	51.8*	34.7*
CC(C)(C)NC(=O)COC(=O)CCC(=O)c1ccc(Cl)cc1	9.9%	-10.4%	3.1%[46.1 µM]	-21.0%	10.3	-2.8
OC(CNCCc1ccccc1)COc1ccc(OCC(O)CNCCc2ccccc2)cc1 (stereo unspecified)	?	-25.1%	3.16µM*	?	-11.3	-2.3
CC1CN(S(=O)(=O)c2cccc(-c3cn4ccccc4n3)c2)CC(C)O1 (stereo unspecified)	?	.	?	?	-20.7	19.1
CN(C)CCCC(C)(O)C(Cc1ccccc1)c1ccccc1 (stereo unspecified)	-6.6%	-18.9%	?	?	-6.3	-3.3

Source: PubChem (National Center for Advancing Translational Sciences (NCATS))
